About 83,000 compounds went through this panel and 20% of them were active in at least one assay; those are over-represented in the sample as a whole.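 Cell lines were cultured in 96-well plates, exposed to a single compound concentration, and assessed for percent growth 48 hours later.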 Unmarked numbers belong to inactive results. Calls of active or inactive are those of the source. Rule for the calls: active = growth percent below 10; inactive = the rest.
Tested on: HCT-15 colon
Assay: NCI-60 one-dose screen, 48 h (100 = growth as untreated, 0 = no growth, -100 = all killed)
Details: 10 µM

SMILES | growth
CN(C)CCOc1nc2ccccc2c2c1-c1ccc(Cl)cc1C2=O | 5.59% (active)
CCOC(=O)C(CSC(c1ccccc1)(c1ccccc1)c1ccccc1)NC(=O)C(CSC(c1ccccc1)(c1ccccc1)c1ccccc1)NC(c1ccccc1)(c1ccccc1)c1ccccc1 (centres undefined) | 100%
O=C1OCC2=C1C(c1cccc(Cl)c1)c1cc3c(cc1N2CCO)CCC3 (centres undefined) | 9.71% (active)
O=C(Nc1ccc(Cl)cc1)N1NC(c2ccc(Cl)cc2)C=C1c1ccccc1 (centres undefined) | 103%
S=c1[nH]ccn1-c1c(Cl)cccc1Cl | 100%
Cc1ccc(NC(=O)CSc2nc3ccccc3c(=O)n2CCc2ccccc2)c(C(=O)O)c1 | 107%
O=S(=O)(NCCCNc1nccc(-c2c(-c3ccc(F)cc3)nc3sccn23)n1)c1ccc(F)cc1 | 38.4%
CCn1cc(C(=O)O)c(=O)c2cnc(N3CCCC3)nc21 | 111%
O=c1c2ccccc2nc(SCCN2CCCCC2)n1CCc1ccccc1 | 80.7%
COc1cc2cc3c(nc2cc1OC)CCN3Cc1ccc(NC(=O)c2ccc(Cl)c(C(F)(F)F)c2)cc1 | 95.8%
CN(C)C(=S)N/N=C\C=N/NC(=S)N(C)C | 31.5%
COc1cc(Cl)cc(-c2nn(-c3cccc(NC(=O)c4ccc(Cl)c(Cl)c4)c3)cc2-c2ccncc2)c1 | 57.9%
CCCCCCCCCCCCCCCC(=O)OC1[C@@H](OC(=O)CCCCCCCCCCCCCCC)[C@@H](C(=O)N[C@@H](CCCCN)C(=O)OC)O[C@H]1n1cnc2c(=O)[nH]c(NC(=O)C(C)C)nc21 (some centres undefined) | 96.6%
CSc1nn(-c2ccccc2)c2ncnc(Oc3ccccc3)c12 | 93.2%
COc1ccc(/C=C/C(=O)Nc2ccc(-c3nc4ccc(OC)cc4s3)cc2)cc1 | 111%
O=C(/C=C/c1cc2ccccc2[nH]c1=O)c1ccc2c(c1)OCO2 | 97.6%
COc1ccc(N2C(=O)C3c4[nH]c5ccc(OCc6ccccc6)cc5c4C4CCC(C(C)C)CC4C3C2=O)cc1 (centres undefined) | 16.3%
COc1cc(C(=C2O[C@@H]([C@H]3COC(C)(C)O3)[C@H]3OC(C)(C)O[C@@H]23)c2cc(OC)c(OC)c(OC)c2)cc(OC)c1OC | 103%
COc1ccccc1/C=C/C(=O)c1ccccc1 | 61.6%
COc1ccc(C2=Nc3c(C)nn(-c4ccccc4)c3NC(c3ccc(Oc4ccnc5cc(Cl)ccc45)c(OC)c3)C2)cc1 (centres undefined) | 62.9%

SMILES | growth
NC(=O)SCC(=O)Nc1ccc(S(N)(=O)=O)cc1 | 109%
c1ccc([I+]c2ccccc2)cc1 | 89.4%
CCN1CCCC1CNC(=O)c1ncc(-c2ccc(C(F)(F)F)cc2)c(NC2CCCCCC2)n1 (centres undefined) | 90.8%
Cc1ccc(N=Nc2c(N)nc(N)[nH]c2=O)cc1C | 103%
COc1ccc(/C=C2/CN(C(=O)c3ccc(C)cc3)C/C(=C\c3ccc(OC)cc3)C2=O)cc1 | 91.3%
COc1cc(-c2cc(/C=C3\C(=O)Nc4cc(Cl)ccc43)[nH]n2)cc(OC)c1OC | 13.6%
O=C(Nc1cccc(-n2cc(-c3ccncc3)c(-c3ccc(O)c(Cl)c3)n2)c1)c1ccc(N2CCOCC2)c(C(F)(F)F)c1 | 16.6%
COc1ccccc1CNCCCN1C(=O)c2ccc3c4c(ccc(c24)C1=O)C(=O)N(CCCN)C3=O | -30.8% (active)
N=c1c2c(-c3ccccc3)c(-c3ccccc3)n(Cc3ccccc3)c2ncn1CCCO | 28.1%
CCCC(F)C(=O)O (centres undefined) | 100%
O=C(N/N=C\c1cc(Cl)ccc1[N+](=O)[O-])c1ccco1 | 97%
COC(=O)c1ccc(=O)oc1 | 97.8%
Oc1[nH]c2ccc(Cl)cc2c1/C=c1/ccc2c(c1)N=C(c1cc(F)cc(F)c1)N=2 | 46.1%
CN(Cc1ccccc1)Cc1ccc([N+](=O)[O-])cc1I | 92.2%
O=C(CCCCC(=O)Nc1ccc2c(c1)/C(=C/c1ccc[nH]1)C(=O)N2)NO | 96.2%
O=C1/C(=C/c2ccc(Cl)cc2)SC(=Nc2ccc(Cl)cc2)N1Cc1nc2ccccc2[nH]1 | 64.1%
O=C(C[P+](c1ccccc1)(c1ccccc1)c1ccccc1)C[P+](c1ccccc1)(c1ccccc1)c1ccccc1 | -77.6% (active)
N=C(N)c1ccc(-c2ccc(-c3ccccc3)o2)nc1 | 81.1%
COc1cc(/C=C2\CCCC3=C2N=C2SC=NN2C3c2cc(OC)c(OC)c(OC)c2)cc(OC)c1OC (centres undefined) | 6.59% (active)

From PubChem BioAssay (NCI)
